An excerpt weighted towards active compounds, which were near 3% of everything screened.
Arbovirus inh: antivirals against arbovirus infection, primary screen, cell-based, full library, 10K replicate subset; 0.37% of 200,000 active; inhibition, % at 10 µM; arbovirus infection cell-based antiviral screen; AID 1251, 2008; in the data active = inhibition above about 30%
14-3-3 Bad inh: inhibitors of 14-3-3 zeta/Bad binding, primary screen, biochemical, TR-FRET, bovine 14-3-3 zeta; TR-FRET 14-3-3zeta/Dy647-pBad peptide displacement, 1 h; inhibition, % at 21.7 µM; 0.71% of 220,000 active; AID 781, 2007;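 active = inhibition above about 70%, limit read from the data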
Target sequence (P63103 whole entry, looked up): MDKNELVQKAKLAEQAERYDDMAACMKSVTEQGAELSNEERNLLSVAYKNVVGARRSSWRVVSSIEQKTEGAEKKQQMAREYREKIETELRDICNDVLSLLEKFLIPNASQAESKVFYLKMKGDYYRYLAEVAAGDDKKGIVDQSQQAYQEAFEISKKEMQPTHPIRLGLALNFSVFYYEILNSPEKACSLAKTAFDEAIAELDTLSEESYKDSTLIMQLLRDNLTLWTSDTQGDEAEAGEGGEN
Mcl1 Bid PPI: Mcl-1/Bid binding inhibitors, primary screen, biochemical, TR-FRET, 1536-well; AID 1021, 2008; inhibition, % at 21.7 µM; Induced myeloid leukemia cell differentiation protein Mcl-1 (Homo sapiens), Q07820; TR-FRET Mcl-1/Bid-Dy647 peptide binding; 0.97% of 220,000 active;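 active = compounds that cut the binding signal by more than half at the single screening dose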;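 also: His-tagged Mcl-1 with europium anti-His antibody binding Bid BH3 peptide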
Bim-Mcl-1: inhibitors of Bim peptide binding to Mcl-1, primary screen, biochemical, bead-based flow cytometry, multiplex; AID 1009, 2008; 0.1% of 190,000 active; inhibition, % at 10 µM; Induced myeloid leukemia cell differentiation protein Mcl-1 (Homo sapiens), Q07820; Bim peptide-Mcl-1 binding; in the data active = inhibition above about 40%
Mcl1-Noxa inh: Mcl-1/Noxa binding inhibitors, primary screen, biochemical, TR-FRET, 1536-well; Induced myeloid leukemia cell differentiation protein Mcl-1 (Homo sapiens), Q07820; TR-FRET Mcl-1/Noxa peptide binding, 2 h; inhibition, % at 21.7 µM; 1.5% of 220,000 active;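 active = compounds that cut the protein-peptide binding signal by more than 50% relative to plate controls in a single-dose test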;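 also: His-tagged Mcl-1 with rhodamine Noxa BH3 peptide and terbium anti-His antibody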
Of the large screens only hits and unclear results are named; the others gave an inactive call; [ ] = dose if it differs, or a comment.

CCN=c1scc(C)n1/N=C/c1cc(Br)c(O)c(OC)c1	Mcl1-Noxa inh 63
O=C(Nc1ccc2c(c1)OCCO2)c1ccccn1	none
O=C(Nc1ccc(NC(=O)c2ccccn2)cc1)C(=O)Nc1ccc2c(c1)OCCO2	Mcl1-Noxa inh 54
COc1ccc(CNC(=O)CCN2C(=S)NC(C)(C)CC2C)cc1 (centres undefined)	none
O=C(CN1CCN(c2cccc(C(F)(F)F)c2)CC1)Nc1cccc(C(F)(F)F)c1	14-3-3 Bad inh 74
O=C1C(C=NCc2cccnc2)=C(O)c2ccccc21	none
COc1cc(Cl)c(C)cc1NC(=O)CSc1cc(Cl)ccc1Cl	Mcl1-Noxa inh 56
CC(=O)c1ccc2c(c1)C1C=CCC1C(c1ccc(S(=O)(=O)N3CCOCC3)cc1)N2 (centres undefined)	none
CCOCCCNC1=C(Cl)C(=O)c2ccccc2C1=O	Mcl1-Noxa inh 63.9 (no result: Arbovirus inh, Bim-Mcl-1)
CC(CN1CCN(C)CC1)OC(=O)c1ccccc1Cl (centres undefined)	14-3-3 Bad inh 84.9
CN1CCc2cccc3c2[C@@H]1Cc1ccc(O)c(O)c1-3	Mcl1-Noxa inh 91.6
O=C(NCc1cccnc1)c1ccc(-c2ccc(Cl)cc2)o1	none
O=C(Nc1ccc(S(=O)(=O)Nc2nccs2)cc1)/C(=C/c1ccccc1Cl)NC(=O)c1ccccc1	Mcl1-Noxa inh 94
O=C(NCc1ccco1)c1ccc(N2CCCC2=O)cc1	none
COc1ccc(C2CC(=O)c3cnc(NC(=O)c4cc(OC)cc(OC)c4)nc3C2)cc1 (centres undefined)	none
Cc1ccc(S(=O)(=O)NCCc2cccs2)cc1	none (no result: Arbovirus inh, Bim-Mcl-1)
C=CCOC(=O)/C(=C\c1ccccc1)NC(=O)c1ccc(C)cc1	Mcl1-Noxa inh 117
N#Cc1c(N2C(=O)Nc3ccccc3N2O)sc2c1CCCCCC2	Arbovirus inh 35
Cc1cc(C)c(NC(=O)/C(=C/c2ccccc2)c2ccccc2)c(C)c1	none
COc1ccc(Cl)cc1NC(=O)c1cc(-c2ccccc2O)n[nH]1	Arbovirus inh 70.3
Cc1ccc(CN2C(=O)N/C(=C\c3cccn3-c3cccc(C(=O)O)c3)C2=O)cc1	none
O=[N+]([O-])c1ccccc1NC(=S)N/N=C/c1ccc(O)c(O)c1	Mcl1-Noxa inh 54.7
CC(/C=C1\SC(=S)N(CCCC(=O)Nc2ccc(C(=O)O)cc2)C1=O)=C\c1ccccc1	Mcl1-Noxa inh 52.5
COc1cccc(OC)c1C(=O)Nn1c(-c2cccs2)nc2ccccc2c1=O	none
Cc1nc(CN(C)C(=O)c2cc(COc3ccc4ncccc4c3)on2)cs1	none
CC(C)OCCCNc1ncc2c(n1)CC(c1ccccc1)CC2=O (centres undefined)	Mcl1-Noxa inh 60.0
Clc1ccc(CO/N=C2\CCCc3nonc32)c(Cl)c1	none
Cc1ccc(OCC(=O)NC(=S)Nc2cccc(NC(=O)c3ccc(Cl)cc3Cl)c2)cc1	Mcl1 Bid PPI 63
O=C(Cc1ccc(S(=O)(=O)N2CCOCC2)s1)Nc1nc2c(s1)CCCC2	Mcl1-Noxa inh 71
CCOC(=O)C1(CC2CCCCO2)CCN(S(=O)(=O)c2cccc(F)c2)CC1 (centres undefined)	none
O=C(c1c(F)c(F)c(F)c(F)c1F)N1CCN(c2cccc(C(F)(F)F)c2)CC1	none
O=C(NC1CCCC1)c1ccc2nc(-c3ccco3)c(-c3ccco3)nc2c1	Mcl1-Noxa inh 100.6
COC(=O)CCNCCSc1nnc(-c2ccco2)n1Cc1ccccc1	none (no result: Arbovirus inh, Bim-Mcl-1)
O=S1(=O)CCN(Cc2ccccc2C(F)(F)F)CC1	none
C/C(N)=C(/C#N)C(=O)COC(=O)Cc1coc2ccc3ccccc3c12	none
COc1ccc(OC)c(Cc2nnc(CCC(=O)NCc3ccc(C)s3)o2)c1	none
C#CCOCCOCCOCCNc1nc(N2CCN(C(=O)[C@H]([C@@H](C)CC)n3cc(CCCN=C(N)N)nn3)CC2)nc(N2CCN(C(=O)[C@H]([C@@H](C)CC)n3cc(CCCN=C(N)N)nn3)CC2)n1	14-3-3 Bad inh 77, Mcl1 Bid PPI 62
Cn1c(=O)c2ncn(CC(=O)Nc3cccc(-c4nc5ccccc5s4)c3)c2n(C)c1=O	Mcl1-Noxa inh 63.5
CCNc1nc(NCC)nc(N/N=C/c2ccc(N(C)C)cc2)n1	none
O=C(c1ccccc1)c1ccc(OCCCN2CCCC2)cc1	none
Cc1c(CCC(=O)O)c(=O)oc2c(C)c(OCc3cc4c(cc3Cl)OCO4)ccc12	Mcl1-Noxa inh 58 (no result: Arbovirus inh, Bim-Mcl-1)

Screening data: PubChem BioAssay, several laboratories
